# Laboratory results reported in PubChem BioAssay AID504848 (National Center for Advancing Translational Sciences (NCATS), 2011).
# In all, about 2,300 compounds went through this assay and about 1,400 (61%) were called active. Another 29% or so got no clear call; they are omitted. The call rests on the fitted dose curve; in most records, active means well fitted inhibition curve with a large enough effect; inconclusive means small, poorly fitted or top-dose-only effect, or effect the other way; inactive means no such curve, though single readings can be large or run the other way. So high a share suggests a set chosen from earlier hits. This is one part of the list. Square brackets hold non-standard residues; d marks the D form. Peptide text beside a SMILES is read from it. * marks the point of attachment. ξ: configuration not given here. ξF = NC(Cc1ccccc1)C(=O)O; Cbz = O=C(OCc1ccccc1)*
# Assay: Confirmation screen for delayed death inhibitors of the malarial parasite plastid, 96 hour incubation; further: nearly all actives have a fitted effect of over 60% in size
# Settings: P. falciparum luciferase growth in erythrocytes; series mostly up to 28.7 µM; activity change, negative = inhibition: at the top concentration
# In short: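 Two-generation (96 h, 37 C) exposure of P. falciparum carrying an integrated firefly luciferase reporter in erythrocytes, 0.1% parasitemia and 2% hematocrit final, Albumax-supplemented RPMI. Luminescence decrease measures growth inhibition.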
# On the % scale 0 is the no-effect control and ±100 the full control effect; potency means the concentration at half of the fitted maximal effect.
Compound,Potency,"activity change, negative = inhibition"
COc1ccc(C(=O)NC2CC2)cc1OC1CCN(C/C=C/c2ccccc2)CC1,2.24 µM (active),–
C[C@H]1[C@@H](OC(=O)CCC(=O)O)OC2OC3(C)CC[C@H]4[C@H](C)CC[C@@H]1[C@@]24OO3 (stereo partly drawn),0.0355 µM (active),–
CC(=O)Nc1ccc(OCc2cccc3ccccc23)cc1,7.94 µM (active),–
O=C(c1ccc([N+](=O)[O-])cc1)n1nc(-c2ccccc2)nc1NCc1ccc(F)cc1,10 µM (active),–
COCCN(C(=O)c1ccccc1F)c1nnc(-c2ccc(OC)cc2)s1,7.08 µM (active),–
Cc1cccc(C)c1NC(=O)CCCn1nc(C)c2c(C)n(-c3ccccc3)nc2c1=O,10 µM (active),–
O=C(NC1CCC1)C1CCC(=O)N(Cc2ccccc2F)C1 (stereo not drawn),–,-10.3% (inactive)
COc1ccccc1-n1c(=S)[nH]c2c(sc(=S)n2-c2ccc(C)cc2C)c1=O,3.16 µM (active),–
Cc1ccccc1-c1cc(C(=O)n2cccn2)c2cc(Cl)ccc2n1,–,-12.5% (inactive)
COc1ccc(C)cc1NC(=O)CSCc1ccccc1C,12.6 µM (active),–
CCCN1CCc2c(sc3nc(SCC)n(-c4ccccc4)c(=O)c23)C1,0.631 µM (active),–
Cc1ccc(S(=O)(=O)Nc2cccc3cccnc23)cc1,5.62 µM (active),–
CC(c1ccco1)N(C(=O)c1cc(Cl)cc(Cl)c1)c1ccccn1 (stereo not drawn),12.6 µM (active),–
CCOc1ccc(/C=C/[N+](=O)[O-])c2ccccc12,15.8 µM (active),–
CCOC(=O)Cn1c(S(=O)(=O)Cc2cccc(F)c2)nc(-c2ccccc2)c1-c1ccccc1,7.08 µM (active),–
COC(=O)C(=Cc1ccccc1[N+](=O)[O-])C(=O)OC,3.98 µM (active),–
CCOC(=O)CSc1nc2sc3c(c2c(=O)n1C1CCCCC1)CCN(C)C3,2 µM (active),–
O=C1NC(=S)S/C1=C\C=C\c1ccc([N+](=O)[O-])o1,2 µM (active),–
Cc1cccc[n+]1CC(=O)Nc1ccc([N+](=O)[O-])cc1,12.6 µM (active),–
NC1=NC[C@H](Cc2ccc(O)cc2)N1CCc1cccc(F)c1,3.16 µM (active),–
CC1CCN(CCCNS(=O)(=O)c2cc(Br)cc3c2N(C(=O)C2CC2)CC3)CC1,12.6 µM (active),–

Compound,Potency,"activity change, negative = inhibition"
CCOc1ccccc1NC(=O)COc1coc(CN2CCc3ccccc3C2)cc1=O,11.2 µM (active),–
COc1ccc2nc3oc(C(=O)NCc4cccs4)cc3cc2c1,2.24 µM (active),–
Cc1ccc(-c2csc(SCC(=O)c3c(N)n(C4CC4)c(=O)[nH]c3=O)n2)cc1,–,-17.4% (inactive)
CCCSc1ccc(-c2nn(-c3ccccc3)cc2/C=C(/C#N)C(=O)NCCCOC)cc1,4.47 µM (active),–
CN(Cc1cccc(Cl)c1Cl)C(=O)c1ccc(NC(=O)CC#N)cc1,4.47 µM (active),–
CCN1C/C(=C/c2ccc(OC)c(O)c2)C(=O)/C(=C/c2ccc(OC)c(O)c2)C1,14.1 µM (active),–
Cc1ccc(/C=N/NC(=O)CSc2nc3ccccc3c(=O)n2-c2ccccc2C)s1,6.31 µM (active),–
COc1ccccc1-n1nnnc1S(=O)(=O)Cc1ccc(Cl)cc1,7.08 µM (active),–
C#CC[N+]1(CC#Cc2ccc(C#CC[N+]3(CC#C)CCOCC3)cc2)CCOCC1,5.62 µM (active),–
Cc1n[nH]c(=S)n(/N=C/c2ccccn2)c1=O,–,-15.7% (inactive)
CCOc1ccc(CCn2c(-c3ccco3)nc3ccccc3c2=O)cc1OCC,10 µM (active),–
CCOC(=O)CNC(=O)C(Cc1ccccc1)NC(=O)OCc1ccccc1 (stereo not drawn) (Cbz-[ξF]-Gly-OEt),–,-6.51% (inactive)
CCOC(=O)[C@H]1[C@H]2COc3cc(OC)ccc3[C@@H]2N2C(=O)N(c3ccc(Cl)cc3)C(=O)[C@@]12C,–,-105% (inactive)
O=[N+]([O-])c1cccc(-c2c[n+]3c(n2-c2ccccc2)SCC3)c1,1.78 µM (active),–
COc1ccc(CNCc2ccc3ccccc3c2)c(OC)c1,11.2 µM (active),–
Cc1sc(N/N=C/c2cccnc2)nc1-c1ccccc1,12.6 µM (active),–
CCOC(=O)N1CCN(C(=O)c2ccc3c(c2)N(Cc2cc(C)ccc2C)C(=O)c2ccccc2S3=O)CC1 (stereo not drawn),3.98 µM (active),–
CC(C)C[C@H](NC(=O)c1[nH]cnc1C(=O)Nc1ccc(CNC(=O)OC(C)(C)C)cc1)C(=O)OC(C)(C)C,4.47 µM (active),–
Cc1cc2nc3c(=O)[nH]c(=S)[nH]c3nc2cc1NC(=O)C(F)(F)F,14.1 µM (active),–
COC(=O)C(=C/C(C)=C/c1cccs1)C(=O)OC,12.6 µM (active),–
Cc1ccc(CNS(=O)(=O)c2ccc(C)s2)cc1,–,25.7% (inactive)

Compound,Potency,"activity change, negative = inhibition"
CSc1ccc(C2c3[nH]c4ccccc4c3CCN2C(=O)c2ccnn2C)cc1 (stereo not drawn),3.98 µM (active),–
CCCc1cc(NCc2ccccn2)n2nc(C)c(-c3ccccc3)c2n1,3.55 µM (active),–
Cc1c(C(=O)C(=O)N2CCCc3ccccc32)c2ccccc2n1C,12.6 µM (active),–
COc1ccccc1CCNC(=O)CCn1nc(C)c2c(C)n(-c3ccccc3)nc2c1=O,7.94 µM (active),–
CCCNC(=O)COc1coc(CN2CCN(c3cccc(Cl)c3)CC2)cc1=O,10 µM (active),–
COc1ccc(OC)c(CNC(=O)c2ccc(C)c(NC(=O)C3=C(C)OCCS3)c2)c1,10 µM (active),–
COc1ccc(-c2csc(N3CCN(C(=O)c4ccco4)CC3)n2)cc1,12.6 µM (active),–
COc1ccccc1CNC(=O)CCCn1nc(C)c2c(C)n(-c3ccccc3)nc2c1=O,12.6 µM (active),–
CCS(=O)(=O)c1nc(S(=O)(=O)c2ccc(C)cc2)c(N2CCC3(CC2)OCCO3)s1,10 µM (active),–
CC/C(=N\OC(=O)c1ccc(OC(C)C)cc1)c1ccc(C)cc1,11.2 µM (active),–
CC1(C)CCSC(/C=C/c2ccccc2)=N1,6.31 µM (active),–
O=C(NC(Cc1c[nH]c2ccccc12)C(=O)Nc1ccc(F)cc1)c1cccs1 (stereo not drawn),10 µM (active),–
NC(=O)CC(NC(=O)c1ccccc1)c1ccc(N2CCN(c3ccccc3)CC2)c([N+](=O)[O-])c1 (stereo not drawn),12.6 µM (active),–
COc1cc(OC)c(OC)cc1CN1CCN(C(=O)c2cccc3ccccc23)CC1,10 µM (active),–
CC(C)CC1NC(=S)N(Cc2ccccc2)C1=O (stereo not drawn),3.98 µM (active),–
CC[C@@H](C(=O)[C@@H](C)[C@@H](O)[C@H](C)CCc1ccc(C)c(O)c1C(=O)O)[C@H]1O[C@](CC)([C@H]2CC[C@](O)(CC)[C@H](C)O2)C[C@@H]1C,0.631 µM (active),–
COCCn1c(SC(C)C(=O)Nc2ncc(Cl)cc2Cl)nc2ccccc21 (stereo not drawn),15.8 µM (active),–
Cc1ccc(S(=O)(=O)C2(C(=O)N3CCCCCC3)CC2)cc1,–,-5.14% (inactive)
C[C@@H](CN1C2=NC[C@H](Cc3ccc(O)cc3)N2C[C@H]1Cc1ccc(O)cc1)NC(=O)CCC1CCCCC1,5.62 µM (active),–
Cc1ccc(C(=O)c2cc([N+](=O)[O-])ccc2N2CCOCC2)c(C)c1,14.1 µM (active),–
COc1ccc(NC2=C(NC(C)=O)C(=O)c3ccccc3C2=O)cc1,3.16 µM (active),–

Compound,Potency,"activity change, negative = inhibition"
CCOc1ccccc1CNC(=O)c1cc2oc3ccccc3c2n1C,12.6 µM (active),–
CC(C)(C)OC(=O)[C@H](Cc1ccccc1)NC(=O)c1nc[nH]c1C(=O)N1CCN(C(=O)OC(C)(C)C)CC1,12.6 µM (active),–
Cc1cc(NC(=O)COC(=O)c2c(Cl)cccc2Cl)no1,–,-11.4% (inactive)
COc1cc2c(cc1OC)CN(C(=O)c1cc(C3CC3)nn1-c1ccccc1)CC2,12.6 µM (active),–
Brc1cccc(OCCCCN2CCCCC2)c1,12.6 µM (active),–
CC(=O)Nc1cccc(C(=O)/C=C/c2ccc(C)cc2)c1,15.8 µM (active),–
COc1ccc(/C=C2\CC/C(=C\c3ccc(OC)c(OC)c3)C2=O)cc1OC,14.1 µM (active),–
COc1ccc(-c2nnc3ccc(SCC(=O)Nc4nc5ccc(C)cc5s4)nn23)cc1OC,0.158 µM (active),–
CCOC(=O)CN1C(=O)/C(=C/c2c(F)cccc2Cl)Oc2ccccc21,12.6 µM (active),–
Cc1ccc(S(=O)(=O)Nc2cccc3ncccc23)s1,3.98 µM (active),–
Cc1nn(-c2ccccc2)c(C)c1NC(=O)COC(=O)[C@@H](NC(=O)c1ccccc1)C(C)C,–,-20.8% (inactive)
NC1=NC[C@@H](Cc2ccc(O)cc2)N1CCc1cccc(F)c1,3.98 µM (active),–
Fc1ccc2nc(Nc3nc4c(F)cc(F)cc4s3)sc2c1,10 µM (active),–
NC(=O)C1CCN(CC(=O)Nc2cccc(C(=O)Nc3cccc(C(F)(F)F)c3)c2)CC1,1.12 µM (active),–
Cc1c(OC(C)C(=O)NCc2cccnc2)ccc2c3c(c(=O)oc12)CCCC3 (stereo not drawn),1.26 µM (active),–
CCCCN(C)C(=O)C1CCC(CNS(=O)(=O)c2ccc3c(c2)CC(C)N3C(=O)C2CC2)CC1 (stereo not drawn),5.62 µM (active),–
Cc1cccc(OCC(=O)NNc2c3ccccc3nc3ccccc23)c1,4.47 µM (active),–
Brc1ccc(/C=N/Nc2ncnc3c2cnn3Cc2ccccc2)cc1,3.55 µM (active),–
Cc1ccc2c(c1)N(CCC(=O)NCc1ccco1)C(=O)CO2,–,-3.07% (inactive)
N#Cc1c(SCC(=O)Nc2ccc(C(F)(F)F)cc2)sc2c(O)cc(=O)[nH]c12,0.0891 µM (active),–
